# From publication PMC11006913
# Substitutions are numbered along the chain they refer to.
# Tests used:
# Assay in all cases: PBM; 200 nM protein, PBS
# Details in all cases: dsDNA, one strand shown
# VENTX [1] = target: T1, VENTX (Homo sapiens, UniProt O95231 78-163, R121Q)
# T1 sequence: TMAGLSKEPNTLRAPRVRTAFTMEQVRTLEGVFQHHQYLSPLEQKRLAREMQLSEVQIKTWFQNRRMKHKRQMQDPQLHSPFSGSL
# HOXA4 [2] = target: HOXA4 (Homo sapiens, UniProt Q00056 201-287, W262R)
# VENTX [3] = target: T2, VENTX (Homo sapiens, UniProt O95231 78-163)
# T2 sequence: T1 sequence with Q44R
# VENTX [4] = target: T3, VENTX (Homo sapiens, UniProt O95231 78-163, Y115F)
# T3 sequence: T1 sequence with Y38F, Q44R
# HOXA2 [5] = target: HOXA2 (Homo sapiens, UniProt O43364 129-215, R185T)
# HOXA4 [6] = target: HOXA4 (Homo sapiens, UniProt Q00056 201-287, R217L)
# NKX2-6 = target: T4, NKX2-6 (Homo sapiens, UniProt A6NCS4 118-204, R150C)
# T4 sequence: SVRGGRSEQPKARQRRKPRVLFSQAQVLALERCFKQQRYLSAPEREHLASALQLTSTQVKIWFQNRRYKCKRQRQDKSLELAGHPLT
# MSX2 [7] = target: MSX2 (Homo sapiens, UniProt P35548 130-214, R199I)
# HOXA2 [8] = target: HOXA2 (Homo sapiens, UniProt O43364 129-215, R185K)
# HOXA4 [9] = target: HOXA4 (Homo sapiens, UniProt Q00056 201-287)
# MSX2 [10] = target: MSX2 (Homo sapiens, UniProt P35548 130-214)
# PROP1 [11] = target: PROP1 (Homo sapiens, UniProt O75360 56-141)
# PROP1 [12] = target: PROP1 (Homo sapiens, UniProt O75360 56-141, R99H)
# VAX1 [13] = target: VAX1 (Homo sapiens, UniProt Q5SQQ9 86-172)
# PROP1 [14] = target: PROP1 (Homo sapiens, UniProt O75360 56-141, F88S)
# MSX2 [15] = target: MSX2 (Homo sapiens, UniProt P35548 130-214, F161Y)
# VAX1 [16] = target: VAX1 (Homo sapiens, UniProt Q5SQQ9 86-172, T142I)
# HOXA2 [17] = target: HOXA2 (Homo sapiens, UniProt O43364 129-215, Y150S)
# HOXA4 [18] = target: HOXA4 (Homo sapiens, UniProt Q00056 201-287, W262F)
# HOXA2 [19] = target: HOXA2 (Homo sapiens, UniProt O43364 129-215)
# VAX1 [20] = target: VAX1 (Homo sapiens, UniProt Q5SQQ9 86-172, K157R)
# HOXC9 [21] = target: HOXC9 (Homo sapiens, UniProt P31274 178-260, K195R)
# HOXC9 [22] = target: HOXC9 (Homo sapiens, UniProt P31274 178-260)
# HOXC9 [23] = target: HOXC9 (Homo sapiens, UniProt P31274 178-260, R193K)
# HOXC9 [24] = target: HOXC9 (Homo sapiens, UniProt P31274 178-260, R222W)
# HOXC9 (Homo sapiens, UniProt P31274 178-260, R222W), sequence (P31274 178-260 R222W): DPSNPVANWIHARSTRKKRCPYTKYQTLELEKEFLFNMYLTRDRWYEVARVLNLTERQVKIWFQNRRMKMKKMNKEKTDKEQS
# HOXA4 (Homo sapiens, UniProt Q00056 201-287, R217L), sequence (Q00056 201-287 R217L): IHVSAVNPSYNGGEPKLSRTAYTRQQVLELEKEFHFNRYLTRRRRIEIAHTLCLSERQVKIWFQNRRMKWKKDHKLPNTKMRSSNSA
# HOXA4 (Homo sapiens, UniProt Q00056 201-287), sequence (Q00056 201-287): as the sequence (Q00056 201-287 R217L) above, with L17R counted along it
# HOXA4 (Homo sapiens, UniProt Q00056 201-287, W262R), sequence (Q00056 201-287 W262R): as the sequence (Q00056 201-287 R217L) above, with L17R, W62R counted along it
# HOXA4 (Homo sapiens, UniProt Q00056 201-287, W262F), sequence (Q00056 201-287 W262F): as the sequence (Q00056 201-287 R217L) above, with L17R, W62F counted along it
# PROP1 (Homo sapiens, UniProt O75360 56-141, R99H), sequence (O75360 56-141 R99H): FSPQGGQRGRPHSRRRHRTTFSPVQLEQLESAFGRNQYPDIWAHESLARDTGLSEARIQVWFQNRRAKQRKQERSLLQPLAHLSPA
# PROP1 (Homo sapiens, UniProt O75360 56-141, F88S), sequence (O75360 56-141 F88S): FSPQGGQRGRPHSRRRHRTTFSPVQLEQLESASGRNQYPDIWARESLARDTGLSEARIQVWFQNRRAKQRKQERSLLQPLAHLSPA
# HOXC9 (Homo sapiens, UniProt P31274 178-260), sequence (P31274 178-260): as the sequence (P31274 178-260 R222W) above, with W45R counted along it
# HOXA2 (Homo sapiens, UniProt O43364 129-215, R185T), sequence (O43364 129-215 R185T): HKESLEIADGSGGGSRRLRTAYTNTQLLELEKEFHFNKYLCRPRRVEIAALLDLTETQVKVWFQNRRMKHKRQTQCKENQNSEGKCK
# HOXA2 (Homo sapiens, UniProt O43364 129-215, R185K), sequence (O43364 129-215 R185K): as the sequence (O43364 129-215 R185T) above, with T57K counted along it
# PROP1 (Homo sapiens, UniProt O75360 56-141), sequence (O75360 56-141): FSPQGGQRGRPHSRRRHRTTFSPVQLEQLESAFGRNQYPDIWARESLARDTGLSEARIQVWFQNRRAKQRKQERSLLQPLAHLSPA
# VAX1 (Homo sapiens, UniProt Q5SQQ9 86-172, T142I), sequence (Q5SQQ9 86-172 T142I): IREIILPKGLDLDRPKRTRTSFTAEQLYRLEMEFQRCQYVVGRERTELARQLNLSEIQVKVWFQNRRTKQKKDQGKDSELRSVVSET
# HOXC9 (Homo sapiens, UniProt P31274 178-260, K195R), sequence (P31274 178-260 K195R): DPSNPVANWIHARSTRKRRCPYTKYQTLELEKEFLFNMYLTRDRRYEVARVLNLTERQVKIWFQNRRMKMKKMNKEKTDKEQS
# MSX2 (Homo sapiens, UniProt P35548 130-214, F161Y), sequence (P35548 130-214 F161Y): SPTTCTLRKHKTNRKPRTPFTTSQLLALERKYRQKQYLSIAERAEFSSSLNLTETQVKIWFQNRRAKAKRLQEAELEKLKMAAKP
# VAX1 (Homo sapiens, UniProt Q5SQQ9 86-172, K157R), sequence (Q5SQQ9 86-172 K157R): as the sequence (Q5SQQ9 86-172 T142I) above, with I57T, K72R counted along it
# MSX2 (Homo sapiens, UniProt P35548 130-214, R199I), sequence (P35548 130-214 R199I): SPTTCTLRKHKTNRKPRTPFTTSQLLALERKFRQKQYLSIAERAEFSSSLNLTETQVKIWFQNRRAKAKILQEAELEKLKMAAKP
# MSX2 (Homo sapiens, UniProt P35548 130-214), sequence (P35548 130-214): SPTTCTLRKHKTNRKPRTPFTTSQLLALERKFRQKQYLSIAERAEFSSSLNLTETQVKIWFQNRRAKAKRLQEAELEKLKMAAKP
# HOXA2 (Homo sapiens, UniProt O43364 129-215, Y150S), sequence (O43364 129-215 Y150S): as the sequence (O43364 129-215 R185T) above, with Y22S, T57R counted along it
# VAX1 (Homo sapiens, UniProt Q5SQQ9 86-172), sequence (Q5SQQ9 86-172): as the sequence (Q5SQQ9 86-172 T142I) above, with I57T counted along it
# HOXA2 (Homo sapiens, UniProt O43364 129-215), sequence (O43364 129-215): as the sequence (O43364 129-215 R185T) above, with T57R counted along it
# HOXC9 (Homo sapiens, UniProt P31274 178-260, R193K), sequence (P31274 178-260 R193K): as the sequence (P31274 178-260 R222W) above, with R16K, W45R counted along it
sequence,measurement,setting,value
GCCAGGGC,binding signal,VENTX [1],"7.76 upbm affinity estimate (log intensity, higher = more binding, comparable within an allelic series)"
same,binding signal,HOXA4 [2],"9.77 upbm affinity estimate (log intensity, higher = more binding, comparable within an allelic series)"
same,binding signal,VENTX [3],"7.69 upbm affinity estimate (log intensity, higher = more binding, comparable within an allelic series)"
same,binding signal,VENTX [4],"7.85 upbm affinity estimate (log intensity, higher = more binding, comparable within an allelic series)"
same,binding signal,HOXA2 [5],"6.87 upbm affinity estimate (log intensity, higher = more binding, comparable within an allelic series)"
same,binding signal,HOXA4 [6],"9.77 upbm affinity estimate (log intensity, higher = more binding, comparable within an allelic series)"
same,binding signal,NKX2-6,"9.13 upbm affinity estimate (log intensity, higher = more binding, comparable within an allelic series)"
same,binding signal,MSX2 [7],"9.52 upbm affinity estimate (log intensity, higher = more binding, comparable within an allelic series)"
same,binding signal,HOXA2 [8],"10.3 upbm affinity estimate (log intensity, higher = more binding, comparable within an allelic series)"
same,binding signal,HOXA4 [9],"9.7 upbm affinity estimate (log intensity, higher = more binding, comparable within an allelic series)"
same,binding signal,MSX2 [10],"9.44 upbm affinity estimate (log intensity, higher = more binding, comparable within an allelic series)"
same,binding signal,PROP1 [11],"6.61 upbm affinity estimate (log intensity, higher = more binding, comparable within an allelic series)"
same,binding signal,PROP1 [12],"6.73 upbm affinity estimate (log intensity, higher = more binding, comparable within an allelic series)"
same,binding signal,VAX1 [13],"7.25 upbm affinity estimate (log intensity, higher = more binding, comparable within an allelic series)"
same,binding signal,PROP1 [14],"6.44 upbm affinity estimate (log intensity, higher = more binding, comparable within an allelic series)"
same,binding signal,MSX2 [15],"9.44 upbm affinity estimate (log intensity, higher = more binding, comparable within an allelic series)"
same,binding signal,VAX1 [16],"7.16 upbm affinity estimate (log intensity, higher = more binding, comparable within an allelic series)"
same,binding signal,HOXA2 [17],"10.4 upbm affinity estimate (log intensity, higher = more binding, comparable within an allelic series)"
same,binding signal,HOXA4 [18],"9.81 upbm affinity estimate (log intensity, higher = more binding, comparable within an allelic series)"
same,binding signal,HOXA2 [19],"6.74 upbm affinity estimate (log intensity, higher = more binding, comparable within an allelic series)"
same,binding signal,VAX1 [20],"7.15 upbm affinity estimate (log intensity, higher = more binding, comparable within an allelic series)"
CCAGGGCC,binding signal,VENTX [1],"8.11 upbm affinity estimate (log intensity, higher = more binding, comparable within an allelic series)"
same,binding signal,HOXA4 [2],"9.65 upbm affinity estimate (log intensity, higher = more binding, comparable within an allelic series)"
same,binding signal,VENTX [3],"8.27 upbm affinity estimate (log intensity, higher = more binding, comparable within an allelic series)"
same,binding signal,VENTX [4],"8.19 upbm affinity estimate (log intensity, higher = more binding, comparable within an allelic series)"
same,binding signal,HOXA4 [6],"9.71 upbm affinity estimate (log intensity, higher = more binding, comparable within an allelic series)"
same,binding signal,HOXA4 [9],"9.79 upbm affinity estimate (log intensity, higher = more binding, comparable within an allelic series)"
same,binding signal,HOXA4 [18],"9.73 upbm affinity estimate (log intensity, higher = more binding, comparable within an allelic series)"
CCGTCCGC,binding signal,VENTX [1],"7.99 upbm affinity estimate (log intensity, higher = more binding, comparable within an allelic series)"
same,binding signal,HOXC9 [21],"9.35 upbm affinity estimate (log intensity, higher = more binding, comparable within an allelic series)"
same,binding signal,VENTX [3],"8.02 upbm affinity estimate (log intensity, higher = more binding, comparable within an allelic series)"
same,binding signal,VENTX [4],"7.93 upbm affinity estimate (log intensity, higher = more binding, comparable within an allelic series)"
same,binding signal,HOXC9 [22],"9.48 upbm affinity estimate (log intensity, higher = more binding, comparable within an allelic series)"
same,binding signal,HOXC9 [23],"9.36 upbm affinity estimate (log intensity, higher = more binding, comparable within an allelic series)"
same,binding signal,HOXC9 [24],"9.54 upbm affinity estimate (log intensity, higher = more binding, comparable within an allelic series)"
